From PubChem
Most compounds without a hit are left out; they make up all but 12% or so of the library.
ALDH1A1 block: qHTS Assay for Inhibitors of Aldehyde Dehydrogenase 1 (ALDH1A1); Aldehyde dehydrogenase 1A1 (Homo sapiens), P00352; Purified ALDH1A1, NADH fluorescence, propionaldehyde substrate; Potency, µM (highest dose often 75.3 µM), usual class: inhibitors; 7.3% of 220,000 active; active = well fitted inhibition curve with a large enough effect, not every such curve was filed as active; inconclusive = small, poorly fitted or top-dose-only effect, or another doubt; inactive = no such curve, though single readings can be large or run the other way
RORg inh: qHTS for inhibitors of ROR gamma transcriptional activity. Nuclear receptor ROR-gamma (Mus musculus), P51450. Drosophila S2 Gal4-RORgamma UAS-luciferase reporter, 20 h. Potency, µM (titrated, usually from 53.6 µM), actives largely listed as inhibitors. 5.4% of 310,000 active; also: nearly all actives have a fitted effect of over 60% in size
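Luciferase reporter read in Schneider cells carrying Gal4-RORγ (mouse) and UAS-Photinus luciferase; cells given compound 1 h before 700 uM copper sulfate induction, then incubated 20 h at ambient temperature.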
VP16 counter: VP16 counterscreen qHTS for inhibitors of ROR gamma transcriptional activity. Drosophila S2 Gal4-VP16 UAS-luciferase, luminescence, 20 h. Potency, µM (series often up to 53.6 µM), hits mostly inhibitors. 3.5% of 310,000 active;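 also: Gal4-VP16 expression switched on by copper sulfate through the metallothionein promoter; nearly all actives have a fitted effect of over 50% in size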
Sfp inh: qHTS Assay for Inhibitors of Bacillus subtilis Sfp phosphopantetheinyl transferase (PPTase) | 3.5% of 310,000 active | 4'-phosphopantetheinyl transferase ffp (Bacillus subtilis), Q9F4F7 | Biochemical Sfp PPTase activity, qHTS | Potency, µM, usual class: inhibitors;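 also: the enzyme is Sfp with the accession as filed and its product quenches rhodamine fluorescence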
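With Hepes-Na pH 7.6 buffer containing 10 mM MgCl2, Sfp (15 nM) modified BHQ-2-YbbR (12.5 uM) using rhodamine-CoA (5 uM). Two reads 30 minutes apart at 525/598 nm yielded each well's rate.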
PLK1 PBD inh: qHTS for Inhibitors of PLK1-PDB (polo-like kinase 1 - polo-box domain): Primary Screen; Potency, µM, usual class: inhibitors; Plk1 PBD binding of FITC phosphopeptide, fluorescence polarization; 2.8% of 360,000 active; Serine/threonine-protein kinase PLK1 (Homo sapiens), P53350; also: series mostly up to about 57 µM; nearly all actives have a fitted effect of over 65% in size
Target sequence (P53350 whole entry, looked up, the tested form may be a part): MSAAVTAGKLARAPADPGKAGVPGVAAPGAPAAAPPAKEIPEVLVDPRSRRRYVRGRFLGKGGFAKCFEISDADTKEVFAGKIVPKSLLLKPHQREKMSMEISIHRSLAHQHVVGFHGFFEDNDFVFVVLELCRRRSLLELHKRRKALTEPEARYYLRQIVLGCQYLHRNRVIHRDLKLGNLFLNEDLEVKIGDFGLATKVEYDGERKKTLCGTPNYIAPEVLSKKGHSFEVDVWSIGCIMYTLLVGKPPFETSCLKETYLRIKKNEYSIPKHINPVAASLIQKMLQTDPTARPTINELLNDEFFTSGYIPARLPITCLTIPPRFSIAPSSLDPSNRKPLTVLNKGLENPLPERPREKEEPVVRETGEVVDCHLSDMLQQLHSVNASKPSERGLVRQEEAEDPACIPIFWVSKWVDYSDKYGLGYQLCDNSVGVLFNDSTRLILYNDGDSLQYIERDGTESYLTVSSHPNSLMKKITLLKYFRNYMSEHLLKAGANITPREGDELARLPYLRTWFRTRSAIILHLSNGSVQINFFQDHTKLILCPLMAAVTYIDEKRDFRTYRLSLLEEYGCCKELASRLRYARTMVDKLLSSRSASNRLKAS
Of the large screens only hits and unclear results are named; the others gave an inactive call. Unless noted, calls follow the shape of the dose curve; as a rule, active = well fitted curve in the direction sought with a large enough effect; inconclusive = small, poorly fitted or top-dose-only effect, or another doubt; inactive = no such curve, though single readings can be large; an effect the other way counts as inactive or inconclusive.

COc1cc2c(cc1OC)CN(c1ccc(-c3ccccc3OC)nn1)CC2	none
CCOC(=O)C1CCCN(Cc2nc(N)nc(Nc3ccc(Cl)cc3)n2)C1 (centres undefined)	RORg inh 13µM, VP16 counter inconclusive
Cc1ccc(S(=O)(=O)NCCC(=O)Nc2ccncc2)cc1C	none (no result: ALDH1A1 block, RORg inh, VP16 counter, Sfp inh)
COC(=O)c1cn(C(=O)c2cc(OC)cc(OC)c2)c2ccccc12	none (no result: ALDH1A1 block)
CCCOC(=O)c1ccc(Oc2c(-c3ccc(O)cc3O)n[nH]c2C)cc1	RORg inh inconclusive
COc1ccc(C2=Cc3ccccc3C(CC(=O)C3CC3)N2c2ccc(-c3cc(OC)c(OC)c(OC)c3)cc2)cc1 (centres undefined)	none (no result: ALDH1A1 block, RORg inh, VP16 counter, Sfp inh)
CCCNC(=O)c1cc(C2CCCCN2S(C)(=O)=O)on1 (centres undefined)	none (no result: ALDH1A1 block, RORg inh, VP16 counter, Sfp inh)
COc1ccccc1NC(=S)NC(=O)CCCOc1ccc(Cl)cc1Cl	ALDH1A1 block 11µM, RORg inh 10µM, VP16 counter 16µM
CC1(C)ON=C(c2cccc(F)c2)NC1=O	none (no result: ALDH1A1 block, RORg inh, VP16 counter, Sfp inh)
S=c1[nH]ncn2c1cc1oc3ccccc3c12	ALDH1A1 block inconclusive, RORg inh 2.5µM
CC(C)C(=O)N1CCC1(C)C(=O)NCc1ccc(C(C)(C)C)cc1 (centres undefined)	none (no result: ALDH1A1 block, RORg inh, VP16 counter, Sfp inh)
COCC(=O)Nc1c(C(=O)Nc2ccc3c(c2)OCO3)oc2ccccc12	PLK1 PBD inh 30µM (no result: ALDH1A1 block)
COc1ccc(C2CC(c3ccccc3)Oc3cc(C)cc(C)c32)cc1 (centres undefined)	none (no result: ALDH1A1 block, PLK1 PBD inh)
COc1ccc(-c2nnc(NC(=O)C3=COCCO3)o2)cc1	RORg inh 3.5µM, VP16 counter 2.8µM
COc1ccc(Cc2nnc(SCC(=O)Nc3nc(C)cs3)o2)cc1	RORg inh 35µM
CCCN(C(=O)CSc1nc2cc(S(=O)(=O)N(CC)CC)ccc2o1)C1CCS(=O)(=O)C1 (centres undefined)	none (no result: ALDH1A1 block, RORg inh, VP16 counter, Sfp inh)
CC1(C)CC(=O)C2=C(C1)N=C1SCCC(=O)N1C2c1cccc([N+](=O)[O-])c1 (centres undefined)	ALDH1A1 block 10µM
C/C(=N\NC(=S)Nc1ccc(C)c(C)c1)c1ccc(N2CCOCC2)cc1	RORg inh 14µM, VP16 counter inconclusive
CCOC(=O)N1CCC(N2Cc3cccc(C(=O)NCc4ccccc4OC)c3C2=O)CC1	RORg inh inconclusive
COc1ccc(OC)c(NC(=O)c2ccc3c(c2)C(=O)N(CC2CCCO2)C3=O)c1 (centres undefined)	none (no result: ALDH1A1 block)
COC(=O)c1cccc(NC(=S)N2CCCCC2)c1	none
COC(=O)CCN(C(C)=O)c1ccc(N)cc1	PLK1 PBD inh 26.7µM
CCCCN1CNC(=S)N(c2ccccc2OCC)C1	RORg inh 11µM, VP16 counter 14µM
c1ccc2c(c1)CCN(c1ncnc3c1[nH]c1ccccc13)C2	RORg inh 12.6µM, VP16 counter 6.31µM
CCOC(=O)CCN1C(=O)[C@H]2[C@H]3[C@H](O)[C@H](O)C/C(=N/NC(=O)OCC)[C@@H]3CC[C@@H]2C1=O	none (no result: PLK1 PBD inh)
CC(=O)N1N=C2c3ccccc3CCC2C1c1ccc(F)cc1 (centres undefined)	none
Cc1ccc(-c2cc(-c3ccc(F)cc3)nc(N)c2C#N)o1	ALDH1A1 block inconclusive, Sfp inh 8.9µM
CCCNC(=O)c1cc(S(=O)(=O)N2CCc3ccccc32)cn1C	RORg inh inconclusive, VP16 counter 14µM (no result: ALDH1A1 block)
CCN(CC(=O)Nc1ccccc1OC)C(=O)COc1ccc2ccccc2c1	none
Cc1cc(N/N=C/c2c(O)ccc3ccccc23)nc(-c2ccccc2O)n1	RORg inh 7.1µM, VP16 counter 4µM
Cc1ncc(CSC(=N)N)n1Cc1ccccc1	none (no result: RORg inh, VP16 counter, Sfp inh, PLK1 PBD inh)
Cc1ccc(S(=O)(=O)Nc2ccc3c(c2)C(=O)NC3=O)cc1[N+](=O)[O-]	none (no result: ALDH1A1 block)
CNC(=O)N(O)C1N(/N=C/c2ccc(C)cc2)C(=S)SC1(C)C (centres undefined)	none (no result: ALDH1A1 block)
CN1C(=S)N(c2cccnc2)C(=O)/C1=C\c1ccc(C(C)(C)C)cc1	ALDH1A1 block 7.08µM, RORg inh inconclusive, VP16 counter inconclusive, Sfp inh inconclusive
O=C(COC(=O)c1cccc(S(=O)(=O)N2CCN(c3ccccc3)CC2)c1)NCc1ccco1	RORg inh 8.91µM, VP16 counter 10µM
O=C(CC[C@H]1O[C@@H](n2ccc(=O)[nH]c2=O)[C@H](O)[C@@H]1O)NC1CCN(Cc2ccccc2)C1 (some centres undefined)	none (no result: ALDH1A1 block, RORg inh, VP16 counter, Sfp inh)
O=S(=O)(Nc1nc2c(s1)CCCC2)c1ccc2ccccc2c1	PLK1 PBD inh inconclusive
COc1ccc2c(c1)nc(-c1cccc(Br)c1)c(=O)n2C(c1ccccn1)c1nc2ccccc2[nH]1 (centres undefined)	none (no result: ALDH1A1 block, RORg inh, VP16 counter, Sfp inh)
O=C(CSc1nc2ccccc2s1)NNC(=O)Nc1ccc(Cl)c(Cl)c1	RORg inh inconclusive
Cc1nc(-c2ccccc2)c(-c2ccncc2)o1	none (no result: ALDH1A1 block, PLK1 PBD inh)
Cc1cccc(N2CC(O)(c3cccs3)[N+]3=C2CCCC3)c1C (centres undefined)	VP16 counter 35µM
COc1ccc(CCn2c(C)cc(C(=O)CCl)c2C)cc1OC	ALDH1A1 block 0.112µM, RORg inh 11.2µM, VP16 counter 20µM, PLK1 PBD inh inconclusive
O=C(NCc1ccc(F)cc1)c1cc(C2CCCCN2S(=O)(=O)c2ccc(F)cc2F)on1 (centres undefined)	none (no result: ALDH1A1 block, RORg inh, VP16 counter, Sfp inh)
Cc1c(Cl)cccc1NC(=S)NCc1ccccc1Cl	RORg inh 1.1µM, VP16 counter 1.6µM
CC(C)NC(=O)c1sc(=S)n2c1[nH]c(=O)c1ccc(C(=O)NCCc3ccc(Cl)cc3)cc12	PLK1 PBD inh 27µM (no result: ALDH1A1 block)
NC(=S)Nc1cnc2ccccc2c1	none
COc1ccccc1NNC(=O)c1cccnc1Oc1ccccc1	ALDH1A1 block 14.1µM, RORg inh inconclusive, Sfp inh inconclusive
C/C(N=Nc1nc2ccccc2s1)=N\Nc1ccccc1O	RORg inh 8.9µM (no result: ALDH1A1 block)
COc1ccc(C(=O)NC(=S)NNC(=O)c2ccco2)cc1	RORg inh 11µM, VP16 counter inconclusive (no result: ALDH1A1 block)
Cc1cccc(C(=Cc2ccc([N+](=O)[O-])cc2)C(=O)O)c1	none (no result: ALDH1A1 block, RORg inh, VP16 counter, Sfp inh)
CCOC(=O)N1CCN(C(=O)CCCCCn2c(=S)[nH]c3ccsc3c2=O)CC1	RORg inh 11µM, VP16 counter inconclusive, Sfp inh inconclusive
Cc1cccn2cc(-c3c[nH]c4ccccc34)nc12	ALDH1A1 block inconclusive
CN(Cc1ccco1)c1ncncc1-c1cccnc1	ALDH1A1 block inconclusive, Sfp inh inconclusive (no result: PLK1 PBD inh)
